# Assay results reported in PubChem BioAssay AID493194 (Broad Institute, 2011).
# Measured potencies and affinities stand elsewhere. Records with an inconclusive call do not appear. The source made the active and inactive calls.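 Rule for the calls: active = a valid curve of falling signal whose half-effect concentration is at most ten times the top tested dose; inconclusive = flat curve at 30 to 70% inhibition, or poor fit; inactive = signal rise, flat within 30%, or potency beyond limit.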
# Target: Scavenger receptor class B member 1 (Mus musculus) (UniProt Q61009)
# Assay: inhibitors of SR-BI mediated HDL lipid uptake, dose response, ldlA[mSR-BI] cells, fluorescence, cherry pick (AID 493194);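 note: CHO cells lacking LDL receptor and overexpressing mouse SR-BI; cellular uptake of fluorescently labeled HDL measured as cell fluorescence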
# Conditions: CHO ldlA[mSR-BI] DiI-HDL uptake fluorescence, 3 h; series mostly up to 35 µM
# Scavenger receptor class B member 1 (Mus musculus), sequence (Q61009 whole entry, looked up): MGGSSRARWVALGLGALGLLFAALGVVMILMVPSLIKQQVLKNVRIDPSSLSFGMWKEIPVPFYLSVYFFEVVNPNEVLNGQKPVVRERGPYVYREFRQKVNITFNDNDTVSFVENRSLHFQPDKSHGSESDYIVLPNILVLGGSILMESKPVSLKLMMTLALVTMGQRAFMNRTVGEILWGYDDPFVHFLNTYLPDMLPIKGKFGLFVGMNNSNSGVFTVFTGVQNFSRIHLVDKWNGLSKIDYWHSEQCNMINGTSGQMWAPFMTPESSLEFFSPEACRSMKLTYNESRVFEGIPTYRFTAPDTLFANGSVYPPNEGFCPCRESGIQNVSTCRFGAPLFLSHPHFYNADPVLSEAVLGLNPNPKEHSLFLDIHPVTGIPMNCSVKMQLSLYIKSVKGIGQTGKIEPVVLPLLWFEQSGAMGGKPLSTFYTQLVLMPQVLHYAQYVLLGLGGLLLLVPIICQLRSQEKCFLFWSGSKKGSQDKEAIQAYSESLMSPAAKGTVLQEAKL
row,Compound,outcome
1,COc1cc(/C=C/C(=O)Nc2cccc(S(=O)(=O)NC3=NCCCCC3)c2)ccc1OCC#N,inactive
2,COc1ccc([C@H]2/C=C\CN(S(=O)(=O)c3ccc(C)cc3)[C@@H](C)C(=O)N2Cc2ccc(F)cc2)cc1,inactive
3,COC(=O)c1[nH]c2c(c1C)C(=O)CC(c1cccs1)C2 (configuration not stated),inactive
4,CCOc1ccc(NC(=O)CN2CCN(CC(=O)Nc3ccc(N(C)C)cc3)CC2)cc1,inactive
5,COc1ccc(-c2nnc(SCC(=O)Nc3ncc(C(F)(F)F)cc3Cl)n2CC(C)C)cc1,inactive
6,COc1ccc(CNC(=O)C(c2ccc(C)cc2)N(Cc2cccs2)C(=O)c2ccc3c(c2)OCCO3)cc1 (configuration not stated),inactive
7,CCOc1ccc(C(=O)Nc2ccc(S(=O)(=O)N3C[C@@H]4C[C@@H](C3)c3cccc(=O)n3C4)cc2)cc1,inactive
8,CC(C)c1ccc(NC(=O)c2sccc2-n2cccc2)cc1,inactive
9,CC(C(=O)NCc1ccccc1)N(Cc1ccccc1Cl)C(=O)c1snc(C(N)=O)c1N (configuration not stated),inactive
10,CNc1nc(-c2ccc3c(c2)CCN3C(=O)c2ccc(F)cc2)cs1,inactive
11,COc1ccc(N(CC(=O)NC2CCCC2)C(=O)Cn2nnc(-c3ccc(OC)c(OC)c3)n2)cc1,inactive
12,CCCOC1CCCN(C(=O)c2cc(COc3cncc(Cl)c3)on2)C1 (configuration not stated),inactive
13,COc1cc(-c2nnn(Cc3ccccc3C)n2)cc(OC)c1OC,inactive
14,CC(C)(C)N(Cc1ccccc1)C(=O)COC(=O)CN1C(=O)NC2(CCCC2)C1=O,inactive
15,COc1ccccc1-n1cnc2cc(NCc3ccco3)ccc21,inactive
16,CCCCN(Cc1ccccc1)c1ncnc2nc[nH]c12,inactive
17,CN(C(=O)COC(=O)CCc1c[nH]c2ccccc12)c1ccccc1,inactive
18,COc1ccc(CCN2CC(C(=O)NCc3cc(C(C)C)no3)CCC2=O)cc1 (configuration not stated),inactive
19,Cc1ccccc1C(=O)NC1CC2CCCC(C1)N2C(=O)Nc1ccccc1 (configuration not stated),inactive
20,COc1ccccc1C(=O)NCCn1cc(SCC(=O)Nc2nnc(C)s2)c2ccccc21,inactive
21,COC(=O)[C@]1(CC(C)C)N[C@H](c2ccc(-c3cccc(Cl)c3)cc2)[C@@H]2C(=O)N(C)C(=O)[C@@H]21,inactive
22,CC(=O)Nc1c(I)c(C(=O)N[C@H]2C(O)O[C@H](CO)[C@@H](O)[C@@H]2O)c(I)c(N(C)C(C)=O)c1I (some centres not stated),inactive
